Assay results from PubChem BioAssay (NCATS).
Active and inactive are the calls of the source. Entries that show only a call come without a potency. Calls come from the whole dose curve; as a rule, active = well fitted inhibition curve with a large enough effect; inconclusive = small, poorly fitted or top-dose-only effect; inactive = flat fitted curve, though single readings scatter.

Molecular target: ATP-dependent DNA helicase Q1 (Homo sapiens) (UniProt P46063)
Assay: qHTS Validation Assay for Inhibitors of RecQ-Like Dna Helicase 1 (RECQ1) (AID 2353)
Conditions: recombinant RECQ1 helicase DNA unwinding assay; series mostly up to 25.6 µM
Source text: Survival of cells and the faithful propagation of the genome depend on elaborate mechanisms of detecting and repairing DNA damage. Treatment of advanced cancer relies on radiation therapy or chemotherapy, which kill cancer cells by causing extensive DNA damage. It is often found, that cancer cells develop resistance to therapy through enhanced activity of DNA repair functions; this has led to an increased interest in developing drugs that interfere with DNA repair, which could sensitize cancer cells to conventional therapy.
This validation qHTS assay pertains to human RECQ1, which is important in resolving abnormal DNA structures formed during replication or homologous recombination. Shutting down the expression of RECQ1 leads to chromosomal instability and higher radiation sensitivity in cultured cells.
The validation assay was a fluorescence quenching based kinetic qHTS for RECQ1 Helicase DNA unwinding. The activity was measured as ATP-dependent separation of a 20-bp DNA duplex extended by 30-nt single-stranded tails (forked duplex). The forked DNA substrate was tagged with rhodamine fluorophore (carboxytetramethyl rhodamine, TAMRA) and BHQ-2 (Black Hole Quencher 2) dark quencher. Strand separation results in an increase in the fluorescence of TAMRA (excitation 525 nm, emission 598 nm). This substrate construct operates in a red-shifted region where very few compound library members have been noted to fluoresce (PubChem AIDs 593 and 594). An additional feature of the assay is the inclusion of 2.5 ug/ml poly (dIdC), to reduce interference by compounds such as DNA intercalators, a major source of false inhibitors.
Opher Gileadi, Structural Genomics Consortium, University of Oxford
Screening Center PI: Austin, C.P.
Screening Center: NIH Chemical Genomics Center [NCGC]
Three uL of reaction buffer (25 mM Tris-HCl (pH 8.0), 5 mM NaCl, 2 mM MgCl2, 1mM DTT, 0.01% Tween- 20, and 2.5 ug/ml poly(dI-dC), including enzyme (50 nM RECQ1T1), were dispensed into a 1536-well Greiner black assay plate via solenoid-valve based nanoliter dispensers. Compounds (23 nl each in columns 5-48) and control (23 nl each in column 2 as dose-response) were transferred via a Kalypsys pintool equipped with a 1536-pin array. The plates were incubated for 15 min at room temperature, and then 1 ul of substrates (200 nM DNA and 2 mM ATP, final concentrations) was added to start the reaction. The plate was transferred into a ViewLux high-throughput CCD imager where the reaction progress was measured in a discontinuous kinetic mode (two reads spaced 2 hours apart, with intermediate room temperature incubation of the covered assay plate) by using standard red-fluorescence optics (excitation filter 525 nm, emission filter 598 nm). Enzyme-free and vehicle (DMSO) controls were included for signal normalization.
Potency is the fitted concentration of half-maximal effect.

Chain of ATP-dependent DNA helicase Q1 (Homo sapiens) (P46063 whole entry, looked up): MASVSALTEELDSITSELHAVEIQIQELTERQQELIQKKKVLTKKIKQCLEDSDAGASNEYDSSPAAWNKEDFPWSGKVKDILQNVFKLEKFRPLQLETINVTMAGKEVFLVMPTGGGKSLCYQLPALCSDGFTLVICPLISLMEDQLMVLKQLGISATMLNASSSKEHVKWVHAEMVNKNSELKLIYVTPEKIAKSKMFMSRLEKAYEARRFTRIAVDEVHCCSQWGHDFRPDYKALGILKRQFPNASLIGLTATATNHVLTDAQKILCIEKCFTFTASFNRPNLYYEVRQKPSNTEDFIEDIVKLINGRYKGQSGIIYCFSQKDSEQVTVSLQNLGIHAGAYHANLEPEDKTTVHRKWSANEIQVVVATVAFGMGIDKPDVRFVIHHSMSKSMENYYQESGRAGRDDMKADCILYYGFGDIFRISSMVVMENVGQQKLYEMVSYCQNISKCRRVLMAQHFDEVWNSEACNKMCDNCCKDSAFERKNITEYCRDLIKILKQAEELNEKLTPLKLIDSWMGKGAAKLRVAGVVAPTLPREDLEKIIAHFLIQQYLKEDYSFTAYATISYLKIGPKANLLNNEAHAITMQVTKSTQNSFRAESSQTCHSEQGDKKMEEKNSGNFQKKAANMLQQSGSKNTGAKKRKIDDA

SMILES	Potency
CN(C)C(=O)Oc1cccc([N+](C)(C)C)c1	inactive
CCN1CCC[C@H]1CNC(=O)c1c(O)c(Cl)cc(Cl)c1OC	inactive
COc1ccc([C@@H]2Sc3ccccc3N(CCN(C)C)C(=O)[C@@H]2OC(C)=O)cc1	inactive
CCCN1C[C@H](CSC)C[C@@H]2c3cccc4[nH]cc(c34)C[C@H]21	inactive
OC(CCN1CCCCC1)(c1ccccc1)C1CCCCC1 (stereo not given)	inactive
CCCCNc1c(C(=O)OCC)c(C)nc2c1cnn2CC	inactive
CC(C)[N+](C)(CCOC(=O)C1c2ccccc2Oc2ccccc21)C(C)C	inactive
CC(C(=O)O)c1ccc(CC2CCCC2=O)cc1 (stereo not given)	inactive
C[N+](C)(C)CCOC(N)=O	inactive
Nc1ncn([C@@H]2O[C@H](CO)[C@@H](O)[C@H]2O)c(=O)n1	inactive
CC(=O)[C@]1(O)Cc2c(O)c3c(c(O)c2[C@@H](O[C@H]2C[C@H](N)[C@H](O)[C@H](C)O2)C1)C(=O)c1ccccc1C3=O	11.2 µM (active)
C[C@]12C=CC(=O)C=C1CC[C@H]1[C@@H]3C[C@@H](O)[C@](O)(C(=O)CO)[C@@]3(C)C[C@H](O)[C@@]12F	inactive
c1cc(CN2CCCCC2)cc(OCCCNc2nc3ccccc3s2)c1	inactive
NCCCNCCSP(=O)(O)O	inactive
CCO/C([O-])=N/c1c[n+](N2CCOCC2)no1	inactive
CN(C)CCN(Cc1cccs1)c1ccccn1	inactive
c1cnc(N2CCN(Cc3ccc4c(c3)OCO4)CC2)nc1	inactive
C#CCN(C)CCCOc1ccc(Cl)cc1Cl	inactive
CC(C)COCC(CN(Cc1ccccc1)c1ccccc1)N1CCCC1 (stereo not given)	inactive
Fc1ccc(C(c2ccc(F)cc2)N2CCN(C/C=C/c3ccccc3)CC2)cc1	inactive

SMILES	Potency
COC(=O)[C@H]1[C@H]2C[C@@H]3c4[nH]c5cc(OC)ccc5c4CCN3C[C@H]2C[C@@H](OC(=O)c2cc(OC)c(OC)c(OC)c2)[C@@H]1OC	inactive
CCn1ccnc1CC1COc2ccccc2O1 (stereo not given)	inactive
CN1CCN(CC(=O)N2c3ccccc3C(=O)Nc3cccnc32)CC1	inactive
NC(N)=N/N=C/c1c(Cl)cccc1Cl	inactive
Cc1nnc(SCC2=C(C(=O)O)N3C(=O)[C@@H](NC(=O)Cn4cnnn4)[C@H]3SC2)s1	inactive
CSc1ccc(C(=O)c2[nH]c(=O)[nH]c2C)cc1	inactive
CCCCCN(CCCCC)C(=O)C(CCC(=O)O)NC(=O)c1ccc(Cl)c(Cl)c1 (stereo not given)	inactive
O=C1CC2(CCCC2)CC(=O)N1CCCCN1CCN(c2ncccn2)CC1	inactive
CC[N+](C)(C)c1cccc(O)c1	inactive
CN(C)CC[C@@H](c1ccc(Br)cc1)c1ccccn1	inactive
CN(C)CC/C=C1\c2ccccc2COc2ccccc21	inactive
CCCC(C(=O)OCCN(CC)CC)(c1ccccc1)c1ccccc1	inactive
C(=C\c1ccccc1)/CN1CCN(C(c2ccccc2)c2ccccc2)CC1	inactive
C[N+](C)(C)CCCCCCCCCC[N+](C)(C)C	inactive
CCc1cccc(N(C)C(N)=Nc2cccc3ccccc23)c1	inactive
Cc1nc2ccccn2c(=O)c1CCN1CCC(C(=O)c2ccc(F)cc2)CC1	inactive
CCCCNC(=O)NS(=O)(=O)c1ccc(C)cc1	inactive
Cc1ccc(S(=O)(=O)NC(=O)NN2CCCCCC2)cc1	inactive
Cc1ccc(Cl)c(Nc2ccccc2C(=O)O)c1Cl	inactive
CN(C)CCOC(=O)COc1ccc(Cl)cc1	inactive
